# Screening results: PubChem BioAssay, several laboratories
# Compounds with a hit are over-represented: about 2% of the library has one in this group of screens.
# NR1D1 modulator – modulators of human Rev-erb alpha DNA binding | P20393 | Rev-erbα–FITC-DNA binding, fluorescence polarization, 90 min | activity, % at 10 µM | 370,000 tested, 0.79% active | AID 1259318;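 active = activity above about 14%, limit read from the data; passing the limit was not always enough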;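 note: 0% = DMSO wells with 35 nM protein and 100% = DMSO wells with 750 nM protein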
# Target sequence (P20393 whole entry, looked up): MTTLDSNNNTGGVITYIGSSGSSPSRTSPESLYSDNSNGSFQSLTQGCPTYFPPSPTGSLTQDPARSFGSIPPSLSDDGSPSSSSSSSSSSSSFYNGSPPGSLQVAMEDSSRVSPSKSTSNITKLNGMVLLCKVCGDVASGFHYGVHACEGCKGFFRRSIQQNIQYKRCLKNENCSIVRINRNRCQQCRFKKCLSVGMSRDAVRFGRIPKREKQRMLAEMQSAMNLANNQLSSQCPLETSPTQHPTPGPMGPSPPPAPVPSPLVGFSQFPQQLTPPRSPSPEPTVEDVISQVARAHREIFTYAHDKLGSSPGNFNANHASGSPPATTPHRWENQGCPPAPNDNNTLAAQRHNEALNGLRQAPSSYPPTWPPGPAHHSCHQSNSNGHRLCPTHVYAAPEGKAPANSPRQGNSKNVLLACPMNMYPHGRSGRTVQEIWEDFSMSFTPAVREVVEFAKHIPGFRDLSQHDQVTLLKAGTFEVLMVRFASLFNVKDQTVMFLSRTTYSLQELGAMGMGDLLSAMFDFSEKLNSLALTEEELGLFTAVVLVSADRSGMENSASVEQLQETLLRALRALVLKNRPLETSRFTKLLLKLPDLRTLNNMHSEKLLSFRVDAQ
# Granule exo inh – blocks lytic granule exocytosis. TALL-104 LAMP-1 surface exposure, flow cytometry; cells stimulated with thapsigargin and PMA. inhibition, % at 10 µM. 360,000 tested, 0.66% active;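 active = inhibition above about 55%, limit read from the data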
# ABCB6 inh MLPCN – blocks the human ABCB6 transporter; fluorescence ratio to DMSO, % at 10 µM; 360,000 tested, 0.19% active; Q9NP58; AID 602162; K562-ABCB6 porphyrin accumulation, flow cytometry, 1 h; hits give low values;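 active = fluorescence ratio to DMSO below 75%, the collection mean minus 3 SD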;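 note: signal is porphyrin accumulated inside mitochondria; 100% equals median channel fluorescence of DMSO control wells; lower ratio means ABCB6 inhibition with less porphyrin fluorescence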
# VLA-4 inh – inhibition in a human VLA-4 binding assay; P13612; VLA-4 expressing cells, ligand binding flow cytometry; inhibition, % (about 7 µM as worked out from the volumes in the protocol); 330,000 tested, 0.2% active; AID 2557; in the data active = inhibition above about 50%
# PG9 Ab binder – small molecules binding HIV-1 gp120 antibody PG9. TR-FRET gp120-PG9 antibody binding. inhibition, % at 6.7 µM. 360,000 tested, 0.43% active; in the data active = inhibition above about 8.5%
# NR1D1 mod conf – confirmation of modulators of human Rev-erb alpha DNA binding. activation, % at 25 µM. shares compounds with NR1D1 modulator. 3,000 tested, 61% active. Rev-erb alpha FITC-DNA binding, fluorescence polarization, 90 min;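 active = activation at or above a set limit, or at least 3 SD above the negative control mean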;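 note: 0% = 35 nM protein with DMSO and 100% = 750 nM protein high control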
# RORg counter – RORgamma DNA-binding activity, dose-response counter-screen. shares compounds with NR1D1 modulator. AID 1259320. IC50, µM. 910 tested, 8% active. purified RORgamma protein-FITC-DNA binding, fluorescence polarization;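 active = Compounds whose fitted half-maximal concentration for disrupting protein-DNA binding is below 10 micromolar; the record names Rev-erb in its text, so the target is in doubt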
# The depositor's hits bear a star; i = inactive; nt = no result shown.
SMILES,NR1D1 modulator,Granule exo inh,ABCB6 inh MLPCN,VLA-4 inh,PG9 Ab binder,NR1D1 mod conf,others
COc1ccc(CCNC(=O)c2cc(-c3ccccn3)nc3c(Cl)cccc23)cc1OC,12.7,5.1,92.0,9.7,-1.3,nt,
Cc1cc(NC(=O)COc2ccc3c(C)c(C)c(=O)oc3c2)no1,-0.7,22.5,99.0,nt,-1.8,nt,
CCOc1ccc(NC(=O)Cn2cc(C(C)=O)c3ccccc32)cc1,28.6*,-2.1,97.0,4.3,-1.8,12.6,
COc1cc2c(cc1NC(=O)CN1CCN(S(=O)(=O)c3ccc(C)cc3)CC1)oc1ccccc12,26.6*,-2.4,95.0,11.7,-0.8,18.6*,
O=c1[nH]cnc2c1sc1nc(C(F)F)cc(-c3ccccc3)c12,31.6*,5.4,91.0,-1.7,5.2,28.1*,
O=C(CCCn1c(=S)[nH]c2ccccc2c1=O)N1CCN(c2cccc(Cl)c2)CC1,26.1*,-2.5,99.0,-18.4,3.0,56.8*,
COc1ccc(OC)c(C(=O)COC(=O)c2[nH]c(C)c(C(C)=O)c2C)c1,15.9*,0.4,98.0,nt,7.6,10.1,
O=[N+]([O-])c1ccc(NN=Cc2cccc3ccccc23)cc1,1.4,12.7,153.0,nt,-1.4,nt,
Cc1ccccc1-c1nsc(SCC(=O)NCc2ccc3c(c2)OCO3)n1,2.0,1.0,93.0,1.3,3.0,nt,
CCOC(=O)c1cnc2c3c(noc13)CCC2,-3.6,nt,nt,nt,-1.4,nt,
COCc1cn(-c2cccc(-c3noc4c3C(=O)N(CC(=O)N3CCOCC3)CC4)c2)nn1,-1.1,nt,nt,nt,nt,nt,
N#Cc1cc2c(nc1SCC(=O)O)CCCC2,-0.4,-0.4,92.0,16.6,-1.5,nt,
O=C(Nc1cccc(-c2nc3ccccc3s2)c1)c1ccc2c(c1)OCO2,45.2*,2.9,95.0,-4.0,-1.4,11.9,
C=CCN(CC#Cc1ccccc1)CC=C,2.0,nt,nt,nt,nt,nt,
Nc1ccc2nc3c(=O)n(C4CCCCC4)c(=O)[nH]c3nc2c1,76.6*,-6.0,109.0,3.0,-4.6,82.7*,RORg counter=>40
O=C1C2C3C=CC(CNS(=O)(=O)c4ccccc4[N+](=O)[O-])(O3)C2C(=O)N1c1ccccc1 (configuration not stated),-6.1,53.9,143.0,-1.5,1.0,nt,
CCCCOCCCNC(=O)C[C@H]1C[C@@]2(C(=O)OC)C(=C[C@H](C(C)C)O[C@@H]2C2CC2)N(Cc2ccc(Cl)cc2Cl)C1=O,-3.4,nt,nt,nt,nt,nt,
COc1cc(/C=N/n2c(-c3cc(-c4ccccc4)n[nH]3)n[nH]c2=S)ccc1OCc1ccccc1,-6.4,nt,nt,nt,nt,nt,
O=C(Nc1cccc(C(F)(F)F)c1)c1cc2c(=O)c3ccccc3oc2nc1C(F)(F)F,25.2*,2.4,95.0,19.9,0.4,19.3*,
N#Cc1c(N)oc(-c2cccs2)c1-c1cccs1,24.3*,-4.1,199.0,5.6,3.0,33.8*,
CN(CCc1ccccc1)C(=O)c1cc2ccccn2n1,-3.5,nt,nt,nt,nt,nt,
CCCCCN(C(=O)CCC(=O)OCC(=O)NCc1cccc(OC)c1)c1c(N)n(CCCC)c(=O)[nH]c1=O,-1.0,-2.0,96.0,2.1,-1.3,nt,
O=C(N[C@@H](Cc1ccccc1)C(=O)NCP(=O)(O)OC(Cc1ccccc1)C(=O)O)OCc1ccccc1 (some centres not stated),-0.8,nt,nt,nt,nt,nt,
NC(=O)COc1ccc(/C=N\NC(=O)c2ccc(-c3ccccc3)cc2)cc1,35.1*,-7.7,97.0,-42.7,1.9,20.5*,
CSC(=Cc1ccc(C(=O)c2ccc(C)cc2)n1C)S(C)=O (configuration not stated),8.5,nt,nt,nt,0.8,nt,
SMILES,NR1D1 modulator,Granule exo inh,ABCB6 inh MLPCN,VLA-4 inh,PG9 Ab binder,NR1D1 mod conf,others
CCN=C1NC(c2cccc(F)c2)C(C(=O)OC)=C(C)N1Cc1ccccc1C(F)(F)F (configuration not stated),1.8,nt,nt,nt,1.3,nt,
COC(=O)c1cc2c(c3c4cc(F)ccc4n(S(=O)(=O)c4cccc(C)c4)c13)C(=O)N(Cc1ccc(N(C)C)cc1)C2,27.0*,nt,nt,nt,-0.7,0.6,
O=C(CNC(=O)Cc1ccccc1)NCC(=O)OCc1ccc(C(=O)c2ccccc2)cc1,21.7*,1.2,98.0,-3.6,nt,19.7*,
O=C(c1ccc(Cl)cc1)c1cnc(Nc2ccccc2Cl)s1,34.9*,-1.7,101.0,5.2,6.4,12.0,
COc1ccc2cc(/C=C/C(=O)c3ccco3)c(Cl)nc2c1,nt,nt,nt,15.5,nt,nt,
CCCCN(C)C1=CC2=CC(=C(C#N)C#N)CCC2CC1 (configuration not stated),69.4*,38.2,430.0,i,-10.2,34.2*,RORg counter=>40
COC(=O)[C@]12C[C@H](CC(=O)N3CCC(c4ccccc4)CC3)C(=O)N(Cc3ccco3)C1=C[C@H](C(C)(C)C)O[C@@H]2C,2.3,nt,nt,nt,nt,nt,
Cc1nc(-c2ccccc2)nc2[nH]c(-c3ccccc3)cc(=O)c12,90.1*,-3.2,86.0,-11.4,7.4,80.6*,RORg counter=>40
N#CCCn1c(-c2nonc2NC(=O)c2ccccc2Cl)nc2ccccc21,77.2*,4.2,99.0,9.9,-1.9,22.3*,
Cc1ccc(C(=O)Nc2cccc(C(F)(F)F)c2)cc1NC(=O)c1ccno1,3.2,-5.3,95.0,-4.0,0.3,nt,
CNc1ccc(Br)cc(C(=O)/C=C/c2ccc(OC)cc2OC)c1=O,-3.0,-1.6,107.0,9.4,-2.6,nt,
CCCCOCCCNC(=O)C[C@H]1C[C@@]2(C(=O)OC)C(=C[C@H](C(C)C)O[C@@H]2C2CC2)N(CCC2=CCCCC2)C1=O,-3.8,nt,nt,nt,nt,nt,
N#Cc1ccc(-c2cccnc2)nc1SCc1ccc(Cl)cc1Cl,19.6*,-0.4,96.0,-20.9,-2.3,6.0,
COc1ccc(-c2cc(-c3ccc(OC)cc3)c(C#N)c(SC)n2)cc1,108.0*,-0.2,85.0,18.6,2.6,52.4*,RORg counter=>40
CC(C)C[C@@H]1COc2cccc(N3CCSCC3)c2S(=O)(=O)N1C,1.2,nt,nt,nt,nt,nt,
C[C@@H]1COc2cccc(NCCCN3CCOCC3)c2S(=O)(=O)N1,-7.5,nt,nt,nt,-1.6,nt,
COc1ccc(-c2[nH]c(-c3ccc(C)cc3)nc2SCC(=O)Nc2nccs2)cc1,4.5,2.8,95.0,12.5,-0.6,nt,
CC(Sc1nc2ccccc2c(=O)n1C)C(=O)Nc1ccc2c(c1)OCCO2 (configuration not stated),27.1*,-0.6,100.0,4.9,2.0,11.7*,
O=C(NN1C(=O)/C(=C/c2ccc(O)c([N+](=O)[O-])c2)SC1=S)c1ccccc1Cl,16.9*,2.6,107.0,-19.4,-2.2,27.6*,
COc1cc(/C=C(\C#N)c2nc3ccccc3[nH]2)cc(OC)c1O,31.4*,-1.1,118.0,-54.4,-21.7,45.6*,RORg counter=>40
COc1ccccc1NC(=O)c1sc2nc3n(c(=O)c2c1C)CCC3,42.6*,-1.1,101.0,-104.1,0.8,29.2*,
Cc1cc(C(=O)N(C)CC(=O)Nc2ccc(Cl)c(C(F)(F)F)c2)no1,-1.0,5.4,101.0,7.9,1.1,nt,
